Reference: PubChem BioAssay (NCI)
Where “and” joins values, the source holds several entries; their conditions need not be identical. Equal entries are not always repeated. Compounds without any hit were thinned out: in the full panel of roughly 83,000, 20% have a hit.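 Method: cells in 96-well plates; compound added at one concentration; 48 h incubation; percent growth measured; values under 10 scored active.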 Calls of active or inactive are those of the source.

Legend:
Test in all cases: NCI-60 one-dose screen, 48 h (100 = growth as untreated, 0 = no growth, -100 = all killed)
Conditions in all cases: 10 µM unless noted
HCT-15 colon = test system: HCT-15 colon
HT29 colon = test system: HT29 colon
SNB-75 CNS = test system: SNB-75 CNS
SNB-19 CNS = test system: SNB-19 CNS
U251 CNS = test system: U251 CNS
PC-3 prostate = test system: PC-3 prostate
SK-MEL-5 melanoma = test system: SK-MEL-5 melanoma
UACC-62 melanoma = test system: UACC-62 melanoma
LOX IMVI melanoma = test system: LOX IMVI melanoma
SK-MEL-28 melanoma = test system: SK-MEL-28 melanoma
SK-MEL-2 melanoma = test system: SK-MEL-2 melanoma
EKVX NSCLC = test system: EKVX NSCLC
SN12C renal = test system: SN12C renal
UO-31 renal = test system: UO-31 renal
TK-10 renal = test system: TK-10 renal
ACHN renal = test system: ACHN renal
CAKI-1 renal = test system: CAKI-1 renal
A498 renal = test system: A498 renal
HL-60(TB) leukemia = test system: HL-60(TB) leukemia
CCRF-CEM leukemia = test system: CCRF-CEM leukemia

| SMILES | growth (HCT-15 colon) | growth (HT29 colon) | growth (SNB-75 CNS) | growth (SNB-19 CNS) | growth (U251 CNS) | growth (PC-3 prostate) | growth (SK-MEL-5 melanoma) | growth (UACC-62 melanoma) | growth (LOX IMVI melanoma) | growth (SK-MEL-28 melanoma) | growth (SK-MEL-2 melanoma) | growth (EKVX NSCLC) | growth (SN12C renal) | growth (UO-31 renal) | growth (TK-10 renal) | growth (ACHN renal) | growth (CAKI-1 renal) | growth (A498 renal) | growth (HL-60(TB) leukemia) | growth (CCRF-CEM leukemia) |
| --- | --- | --- | --- | --- | --- | --- | --- | --- | --- | --- | --- | --- | --- | --- | --- | --- | --- | --- | --- | --- |
| COc1ccc(/C=C(/C)[N+](=O)[O-])cc1OC | -25.4% (active) and -17.4% (active) | -70.6% (active) and -16.3% (active) | 78.5% (inactive) and 53.6% (inactive) | 65.9% (inactive) and 79.3% (inactive) | -46.5% (active) and -15.8% (active) | 19.4% (inactive) and 47.7% (inactive) | 52.9% (inactive) and 47.9% (inactive) | 46.1% (inactive) and 23.8% (inactive) | -51.5% (active) and -88.8% (active) | -50.9% (active) and 4.89% (active) | 8.73% (active) and 0.617% (active) | 65.6% (inactive) and 84.6% (inactive) | -1.3% (active) and 25.2% (inactive) | -63.9% (active) and -93.1% (active) | -49.9% (active) and 70.4% (inactive) | -1.7% (active) and -73% (active) | -6.27% (active) and -71.9% (active) | 112% (inactive) and 97.9% (inactive) | -14.7% (active) and -26% (active) | 0.7% (active) and 20.8% (inactive) |
| CC[C@H](C)[C@H](NC(=O)[C@H]1CCCCN1C)C(=O)N(C)[C@H](C[C@@H](OC(C)=O)c1nc(C(=O)NC23C4C5C2C2C3C4C52C(=O)OC)cs1)C(C)C (stereo partly specified) | 9.18% (active) | -5.46% (active) | 22.9% (inactive) | 28.1% (inactive) | 10.8% (inactive) | 23.5% (inactive) | -56.9% (active) | 43.8% (inactive) | 7.09% (active) | 59.1% (inactive) | 39.7% (inactive) | 36.2% (inactive) | 32.5% (inactive) | 33.4% (inactive) | 36.7% (inactive) | 16.2% (inactive) | 28.9% (inactive) | 3.94% (active) | -32.8% (active) | 6.99% (active) |
| O=C(O)CNCP(=O)(O)O | 123% (inactive) | 98.6% (inactive) | 96.5% (inactive) | 123% (inactive) | 98.3% (inactive) | 106% (inactive) | 111% (inactive) | 105% (inactive) | 95.7% (inactive) | 120% (inactive) | 98.5% (inactive) | 106% (inactive) | 101% (inactive) | 72.8% (inactive) | 108% (inactive) | 123% (inactive) | 100% (inactive) | 117% (inactive) | 95.8% (inactive) | 90.9% (inactive) |
| C[C@@]12CCCc3coc(c31)C(=O)c1cc3c(cc12)C(=O)C1=C(NCCS1(=O)=O)C3=O | 8.66% (active) | -4.92% (active) | -87.5% (active) | -68.8% (active) | -61% (active) | -6.62% (active) | -98% (active) | -68% (active) | -42.7% (active) | -9.02% (active) | -41.3% (active) | 11.1% (inactive) | -79.3% (active) | 35.7% (inactive) | 28.2% (inactive) | 30.6% (inactive) | 10.5% (inactive) | 35.3% (inactive) | -45% (active) | -28.7% (active) |
| N[C@@H](CCC(=O)CCl)C(=O)O | 93.7% [20 µM] (inactive) | 94.2% [20 µM] (inactive) | 66.9% [20 µM] (inactive) | 93.4% [20 µM] (inactive) | 96.5% [20 µM] (inactive) | 100% [20 µM] (inactive) | 101% [20 µM] (inactive) | 92.1% [20 µM] (inactive) | 96.7% [20 µM] (inactive) | 103% [20 µM] (inactive) | 87.6% [20 µM] (inactive) | 101% [20 µM] (inactive) | 89% [20 µM] (inactive) | 91% [20 µM] (inactive) | 101% [20 µM] (inactive) | 97.9% [20 µM] (inactive) | 97% [20 µM] (inactive) | 110% [20 µM] (inactive) | 101% [20 µM] (inactive) | 97.6% [20 µM] (inactive) |
| Cc1cc(NC(=O)NCCCOc2ccc(N3C(N)=NC(N)=NC3(C)C)cc2Cl)ccc1S(=O)(=O)F | 90.2% (inactive) | 4.91% (active) | 53.1% (inactive) | 27.7% (inactive) | 15.8% (inactive) | 11.9% (inactive) | 22.6% (inactive) | 25.2% (inactive) | 14.4% (inactive) | 48.9% (inactive) | 42.2% (inactive) | 43% (inactive) | 27.8% (inactive) | 94.9% (inactive) | 46.5% (inactive) | 72.6% (inactive) | 107% (inactive) | 94.6% (inactive) | 29.1% (inactive) | 32.4% (inactive) |
| NC(N)=NC(N)=Nc1ccc(Cl)cc1 | 108% (inactive) | 97.8% (inactive) | 77.1% (inactive) | 105% (inactive) | 113% (inactive) | 89.5% (inactive) | 108% (inactive) | 111% (inactive) | 110% (inactive) | 98.9% (inactive) | 111% (inactive) | 93% (inactive) | 103% (inactive) | 95.2% (inactive) | 115% (inactive) | 93.9% (inactive) |  |  | 48.4% (inactive) | 89.7% (inactive) |
| O=CC1(c2ccccc2)CCN(Cc2ccccc2)CC1 | 103% (inactive) | 107% (inactive) | 102% (inactive) | 109% (inactive) | 101% (inactive) | 98.1% (inactive) | 110% (inactive) | 105% (inactive) | 82.8% (inactive) | 112% (inactive) | 117% (inactive) | 101% (inactive) | 107% (inactive) | 83.9% (inactive) | 115% (inactive) | 112% (inactive) | 97.9% (inactive) |  | 97.8% (inactive) | 102% (inactive) |
| COC12CC3C4=CCOC5CC(=O)N6c7ccccc7C1(CCN2C4)C6C53 (stereo unspecified) | 103% (inactive) | 100% (inactive) | 70.1% (inactive) | 116% (inactive) | 93.2% (inactive) | 105% (inactive) | 110% (inactive) | 104% (inactive) | 96.9% (inactive) | 109% (inactive) | 108% (inactive) | 117% (inactive) | 119% (inactive) | 92.7% (inactive) | 100% (inactive) | 113% (inactive) | 102% (inactive) | 94.6% (inactive) |  | 99.7% (inactive) |
| CCCCOCCOP(=O)(OCCOCCCC)OCCOCCCC | 101% (inactive) | 104% (inactive) | 103% (inactive) | 98% (inactive) | 106% (inactive) | 103% (inactive) | 99.1% (inactive) | 93.7% (inactive) | 91.7% (inactive) | 117% (inactive) | 114% (inactive) | 97.7% (inactive) | 98% (inactive) | 100% (inactive) | 96.1% (inactive) | 102% (inactive) | 98% (inactive) | 89.1% (inactive) | 84.1% (inactive) | 110% (inactive) |
| COC(=O)[C@@H](C)C[C@H](Cc1ccccc1)NC(=O)c1cccc([C@@H](C[C@H](C(C)C)N(C)C(=O)[C@@H](NC(=O)[C@H]2CCCCN2C)C2CC2)OC(C)=O)n1 | 8.07% (active) | -8.46% (active) | 27.6% (inactive) | 30% (inactive) | 4.48% (active) | 18.8% (inactive) | -22.6% (active) | 41.4% (inactive) | 12.2% (inactive) | 62% (inactive) | 44.2% (inactive) | 54.6% (inactive) | 28.7% (inactive) | 40.6% (inactive) | 23.9% (inactive) | 24.7% (inactive) | 25.7% (inactive) | -4.08% (active) | -38.2% (active) | 16% (inactive) |
| C/C(=C\c1ccn(-c2ccc(N)cc2F)n1)[C@@H]1C[C@@H]2O[C@]2(C)CCC[C@H](C)[C@H](O)[C@@H](C)C(=O)C(C)(C)[C@@H](O)CC(=O)O1 | 14% (inactive) | 13.1% (inactive) | -6.93% (active) | 26% (inactive) | 18.9% (inactive) | 17% (inactive) | 8.85% (active) | 11.6% (inactive) | 27.3% (inactive) | 54.5% (inactive) | 13.5% (inactive) | 46.7% (inactive) | 29.3% (inactive) | 29.1% (inactive) | 48.3% (inactive) | 38.9% (inactive) | 41.4% (inactive) | 0.324% (active) | 3.32% (active) | 12.9% (inactive) |
| C[C@@H]1C/C=C\C(=O)O[C@H](/C=C/C#C/C=C/C(C)(C)[C@@H](O)c2cccc(O)c2Br)[C@@H](C)/C=C/[C@H](C)C[C@H](OC(N)=O)C1 | 2.46% (active) | 5.59% (active) | 32.7% (inactive) | 53.6% (inactive) | 24.5% (inactive) | 33.5% (inactive) | -61.5% (active) | -41.8% (active) | -2.94% (active) | 35.5% (inactive) | 15.1% (inactive) | 22% (inactive) | 36.4% (inactive) | 3.1% (active) | 43.5% (inactive) | 35% (inactive) | 6.13% (active) | 41% (inactive) | 3.08% (active) | 25.7% (inactive) |
